Screening results (PubChem)
BaF3 tox: counter-screen for JAK2V617F inhibitors: parental Ba/F3 viability inhibitors; CellTiter-Glo ATP luminescence; inhibition, % at 5.6 µM; hit rate 1.1% among 220,000;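 active means inhibition above a per-campaign cutoff, the mean inhibition of all tested compounds plus 3 SD, cut at about 27% in these data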;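 further: 0% = DMSO wells and 100% = JAK Inhibitor I control wells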
KLF5 inh: kruppel-like factor 5 inhibition. DLD-1 KLF5 promoter-luciferase reporter, luminescence. inhibition, % at 5 µM. hit rate 0.23% among 290,000;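 active means inhibition above a per-plate limit of that plate's mean compound inhibition plus 3 SD, cut at about 60% in these data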;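 further: 0% = DMSO wells and 100% = LY294002 at 200 µM; higher means less KLF5 promoter-driven luciferase light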
APP transl inh: APP translation inhibition | SH-SY5Y APP 5'UTR-luciferase reporter, luminescence | inhibition, % at 2 µM | hit rate 0.82% among 190,000 | AID 1285;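 active means inhibition above a set limit, derived from the sample mean plus 3 SD, cut at about 45% in these data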
aSyn 5UTR inh: 5' untranslated region of α-synuclein, MLPCN primary screen; alpha-synuclein 5'UTR reporter, inhibitor activity; inhibition, % (tested at 7.5 µM); hit rate 0.82% among 300,000; AID 1813; in the data active means inhibition above about 60%;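 further: H4 neuroglioblastoma cells stably carrying SNCA 5'UTR luciferase fusion; 0% = DMSO wells and 100% = positive control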
Ba/F3 V617F tox: lowers viability of Ba/F3 cells expressing EpoR and JAK2V617F. ATP luminescence. inhibition, % at 5.6 µM. hit rate 1.1% among 220,000. AID 1446;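 active means inhibition above the campaign mean plus 3 SD over all tested compounds, cut at about 24% in these data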;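 further: cytokine-independent growth of Ba/F3 cells driven by EpoR plus mutant JAK2; 0% = DMSO-treated cells and 100% = JAK inhibitor I control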
IEC-6 tox: counter-screen for KLF5 inhibitors: cytotoxicity in IEC-6 cells; IEC-6 cytotoxicity, luminescence viability; hit rate 0.78% among 290,000; inhibition, % at 5 µM; in the data active means inhibition above about 22%;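 further: 0% = plate median of test compound wells and 100% = cytotoxic reference compound wells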
Active calls of the source: *; ? = inconclusive; . = no result shown. Sampled rows, rich in hits. Any-hit rate of the full collection: about 2.2%.

SMILES	BaF3 tox	KLF5 inh	APP transl inh	aSyn 5UTR inh	Ba/F3 V617F tox	IEC-6 tox
CCCC(=O)NC(=S)Nc1cccc(-c2nc3ncccc3o2)c1	79*	-26	-20	12	-1	0
CN=c1scc(-c2ccc([N+](=O)[O-])cc2)n1/N=C/c1ccco1	8	-117	-196	-59	1	-4
Cc1cc(C)cc(C(=O)OCC(=O)NCc2cccs2)c1	2	27	-1	-2	-4	3
CSCCC(NS(=O)(=O)c1ccccc1F)C(=O)NCCCn1nc(C)cc1C (stereo unspecified)	.	.	.	-2	.	.
Cc1oc2c(CN3CCOCC3)c(O)ccc2c(=O)c1-c1ccc(Cl)cc1	48*	-51	.	1	41*	5
CC1CC(OC(=O)CN2CCCCC2)CC(C)(C)C1 (stereo unspecified)	-3	4	.	8	-3	-6
CCC(=O)N/C(N)=N/c1nc(C)c2cc(C)c(C)cc2n1	53*	-11	.	42	38*	4
COc1ccc(C2=NN(C(=O)CCC(=O)O)C(c3ccc(F)cc3)C2)cc1 (stereo unspecified)	.	-10	.	-5	.	-2
CCOC(=O)c1ccc2c(c1)n(CC)c(/C=C/N(C)c1ccccc1)[n+]2CC	66*	-24	4	9	73*	-2
COc1cccc2sc(N(CCCN(C)C)C(=O)c3ccc(S(=O)(=O)N4CCCc5ccccc54)cc3)nc12	.	-11	.	64*	.	-2
COc1ccc(-c2c[n+](CC(=O)N3c4ccccc4Sc4ccccc43)c3n2CCC3)cc1	0	-41	.	-10	-1	-1
O=C(Nc1cccc(S(=O)(=O)Nc2ccc(Cl)cc2)c1)c1ccc(Cl)nc1	52*	-8	2	-19	41*	13
O=C(Cc1ccccc1)NCc1ccc(-n2cccc2)cc1	5	-20	1	-21	8	5
CC(C)c1ccc(-n2c(-c3ccccc3)c[n+]3c2CCc2ccccc2-3)cc1	92*	29	13	78*	99*	41*
O=C(CSc1nc2ccccc2n1Cc1ccc(Cl)cc1)N/N=C/c1ccc(C(=O)O)cc1	6	-18	54*	19	0	-4
CCCCCc1ccc(OCCCC[n+]2ccc(C)cc2)c(CCCCC)c1	103*	13	-15	.	102*	19
COc1ccc2nc(NC(=O)c3ccc(NC(=O)C4CCCO4)cc3)sc2c1 (stereo unspecified)	.	0	.	-42	.	-6
CCOC(=O)CSc1nnc(NC(=O)c2ccc3c(c2)OCO3)s1	.	10	.	14	.	-1
COc1ccccc1-[n+]1c(C)cc(/C=C2\Sc3ccccc3N2C)cc1C	96*	8	.	53	99*	1
CC(=O)C1=C(C)NC(SCC(N)=O)=C(C#N)C1CC(C)C (stereo unspecified)	0	-9	-33	1	-2	3
COc1cccc(Nc2nnc(SCc3cc([N+](=O)[O-])cc4c3OCOC4)s2)c1	4	5	92*	21	3	2
CCN(CC)c1ccc(/C=C2/SC(=O)N(C(C)C)C2=O)o1	8	10	92*	-175	5	0
CC1(c2ccc(Cl)cc2Cl)OCC(Cn2ccnc2)O1 (stereo unspecified)	95*	-17	-14	17	0	2
COc1cc(/C=C2\SC(=S)N(CCC(=O)NC3CCCC3)C2=O)cc(OC)c1OC	.	-20	.	-71	.	4
C/C(=N\NC(=S)NCc1ccccc1)c1ccco1	67*	-15	-11	-32	-1	-3
SMILES	BaF3 tox	KLF5 inh	APP transl inh	aSyn 5UTR inh	Ba/F3 V617F tox	IEC-6 tox
COc1ccc(NC(=O)CCNC(=O)c2ccccc2Cl)cc1OC	.	-12	.	14	.	3
COc1ccc(/C=N/NC(=O)c2ccc3ccccc3c2)cc1OS(=O)(=O)c1ccc(NC(C)=O)cc1	0	11	72*	-22	5	4
Cc1sc(NC(=O)CCCC(=O)O)c(C(N)=O)c1-c1ccccc1	5	-25	49*	?	-1	-2
COC(=O)c1c(NC(=O)c2ccc(OC(C)C)cc2)sc2c1CC(C)(C)NC2(C)C	1	-17	-1	103*	-5	0
COc1ccc2oc(C(=O)NCc3cc(OC)c(OC)cc3OC)c(C)c2c1	.	-22	.	-23	.	9
O=C(c1cc(-c2ccc(Cl)cc2Cl)on1)N1CCOCC1	5	-91	-196	80*	2	1
COc1cccc(C(=O)Nc2sc3c(c2C(=O)O)CCCC3)c1	.	55	.	9	.	-4
Cc1ccc(CC(=O)NCC(O)c2ccccc2)cc1 (stereo unspecified)	.	-14	.	-11	.	-4
COc1cc(C)nc(NC(=S)N(C)C(=O)c2ccccc2)n1	-4	-4	.	-6	1	3
Cc1ccc(C(=O)Nc2ncc([N+](=O)[O-])s2)cc1	.	87*	.	69*	.	14
Cn1c(Oc2ccc(Cl)c3cccnc23)nc2c1c(=O)n(Cc1ccccc1Cl)c(=O)n2C	94*	-11	-6	.	-2	0
COc1cccc(NCc2cc(=O)oc3cc(C)c(C(C)C)cc23)c1	.	-20	.	10	.	9
COc1ccc(NC(=O)C(=O)NCC2CCCN2S(=O)(=O)c2ccc(C)cc2)cc1 (stereo unspecified)	.	.	.	91*	.	.
CCOC(=O)c1ccccc1NC(=O)CSc1nc(N)cc(=O)[nH]1	-3	-9	.	22	0	2
COc1cccc(/C=N/NC(=O)c2cc3cc([N+](=O)[O-])ccc3s2)c1O	0	-21	51*	107*	-4	4
CCOC(=O)N1CCN(C(=O)CN(c2ccc(Oc3ccccc3)cc2)S(C)(=O)=O)CC1	34*	-9	22	5	-2	-5
c1ccc(-c2cn3nc(-c4ccccc4)cnc3n2)cc1	4	-47	-172	.	0	-7
COCC(C)n1c(SCc2cc(=O)n3cc(C)ccc3n2)nc2ccccc2c1=O (stereo unspecified)	3	-13	37	64*	-5	20
CCOc1ccc(N(CC(=O)N2CCC(Cc3ccccc3)CC2)S(C)(=O)=O)cc1	1	3	2	9	-2	1
Cc1ccc(-n2c(-c3ccc(Cl)cc3)c[n+]3c2CCC3)cc1	65*	4	.	-4	69*	-6
COc1cc(NC(=O)c2ccccc2)ccc1NC(=O)c1cc2ccccc2o1	.	-32	.	-10	.	-6
Cc1ccn2c(NC3CCCC3)c(-c3ccccn3)nc2c1	7	-48	1	-47	3	2
Cc1ccccc1C(=O)Nc1ccc(Cl)cn1	2	-85	-68	-114	-4	-2
C(=N\Nc1nc2ccccc2[nH]1)/c1cccc2cccnc12	50*	26	.	73*	91*	0
S=c1[nH]nc(-c2ccc(Cl)cc2)n1/N=C/c1ccco1	0	-22	.	9	0	1
CCn1c(=O)c2cc(C(=O)NCCOC)sc2c2ccccc21	.	-13	.	-35	.	10
Oc1ccc(/C=N/N=C(c2ccccc2)c2ccccc2)c(O)c1O	2	-27	49*	.	-4	-22
